Compound activity from PubChem BioAssay.
Giardia FBPA inh – qHTS Assay for Inhibitors of Fructose-1,6-bisphosphate Aldolase from Giardia Lamblia; A8B2U2; purified Giardia FBPA; Potency, µM (doses to about 59.6 µM), for the others: at the top dose activity, negative = inhibition, usual class: inhibitors; 0.71% of 290,000 active; AID 2451, 2010; note: potency is the fitted concentration of half-maximal effect; nearly all actives have a fitted effect of over 55% in size
Target sequence (A8B2U2 whole entry, looked up): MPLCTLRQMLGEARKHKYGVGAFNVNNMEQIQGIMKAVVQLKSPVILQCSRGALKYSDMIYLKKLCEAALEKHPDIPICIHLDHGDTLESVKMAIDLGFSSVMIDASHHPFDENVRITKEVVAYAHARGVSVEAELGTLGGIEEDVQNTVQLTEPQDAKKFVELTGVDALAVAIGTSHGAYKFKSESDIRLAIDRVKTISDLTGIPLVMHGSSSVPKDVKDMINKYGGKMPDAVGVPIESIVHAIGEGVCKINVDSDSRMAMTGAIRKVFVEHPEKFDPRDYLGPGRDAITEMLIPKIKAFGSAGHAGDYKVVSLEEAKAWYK
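Giardia FBPA (40 nM reagent) was preincubated 10 min at RT with compound (up to 57.5 uM final), then substrate plus GAPDH/TPI/NAD/arsenate coupling system with diaphorase/resazurin was added; resorufin fluorescence (525/598 nm) was read after 20 min.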
Sm TGR inh – qHTS Assay for the Inhibitors of Schistosoma Mansoni Peroxiredoxins; Schistosoma mansoni thioredoxin glutathione reductase (TGR), Q962Y6; purified TGR, DTNB reduction, TNB absorbance 405 nm; Potency, µM (doses to about 114 µM), inactives show at the highest dose activity change, negative = inhibition, most hits filed as inhibitors; 3% of 360,000 active; note: potency is the fitted concentration of half-maximal effect; nearly all actives have a fitted effect of over 60% in size
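First, TGR (20 nM dispensed) and NADPH were mixed with compound. Second, a 15 min room-temperature incubation followed. Third, further NADPH and then DTNB were added to start the reaction. Finally, TNB absorbance was monitored kinetically.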
Pf growth 96h – Primary qHTS for delayed death inhibitors of the malarial parasite plastid, 96 hour incubation; Potency, µM (top dose mostly 28.7 µM), without a hit: top-dose activity change, negative = inhibition, most hits filed as inhibitors; P. falciparum luciferase reporter growth, 96 h; 6.9% of 320,000 active; AID 504834, 2011; note: potency is the fitted concentration of half-maximal effect
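Erythrocytes infected with luciferase-expressing P. falciparum were dispensed at 2% hematocrit and 0.05% parasitemia (final), then incubated with compounds 96 hours at 37 C in 5% CO2. Luminescence after detection reagent addition reported growth.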
Pf growth 48h – Primary qHTS for delayed death inhibitors of the malarial parasite plastid, 48 hour incubation; P. falciparum luciferase growth in erythrocytes, 48 h; Potency, µM (titrated, usually from 28.7 µM), without a hit: top-dose activity change, negative = inhibition, hits mostly inhibitors; 5.9% of 310,000 active; AID 504832, 2011; note: potency is the fitted concentration of half-maximal effect
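In quantitative HTS format, infected erythrocytes bearing luciferase-reporter parasites were treated for a single generation at 37 C. Luminescence after adding detection reagent served as the growth measure.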
HCMV inh – qHTS Assay for inhibitors of the human cytomegalovirus (HCMV). HFF cells, HCMV-luciferase reporter, 72 h; hits give low values. activity change, negative = inhibition, % at 57.5 µM. 4.5% of 410,000 active; in the data active = activity change below about -60%; inconclusive = no clear call, values can overlap the other calls; inactive = above about -39%
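Screen run at 2 compound doses on HFFs infected with reporter HCMV, MOI 1 PFU/cell. Luciferase activity from cell lysates at 72 h post infection gave inhibition relative to buffer-only and Salinomycin wells.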
Numbers without * were called inactive; ? = inconclusive; · = not tested or not shown; + = active, no number; ! = not active in a repeat; [ ] = another dose, or the depositor's remark. Compounds with a hit are over-represented: about 14% of the library has one in this group of screens. Unless noted, calls come from the whole dose curve; as a rule, active = well fitted curve in the direction sought with a large enough effect; inconclusive = small, poorly fitted or top-dose-only effect, or another doubt; inactive = no such curve, though single readings can be large; an effect the other way counts as inactive or inconclusive. % is set by controls: 0 for no effect and ±100 for the full control effect.

SMILES | Giardia FBPA inh | Sm TGR inh | Pf growth 96h | Pf growth 48h | HCMV inh
C=C1CC2C3C=C(C)C4=CC(=O)CCC4(C)C3CCC2(C)[C@@]1(OC(C)=O)C(C)=O (some centres undefined) | · | · | 11µM* | ? | ·
O=C(Nc1cccc(C(F)(F)F)c1)c1ccc(-c2ccc(F)c(F)c2)c2ccoc12 | · | · | · | · | -76*
Cc1ccc(NC(=O)COc2ccc(Br)cc2CO)cc1 | -5% | -2% | ? | · | 42
COc1ccc(/C=C/C(=O)NC2CCCCCCC2)cc1S(=O)(=O)N1CCOCC1 | -1% | -4% | 5.9µM* | ? | 93
CC(C)(C)c1ccc(C(=O)Cn2cnnc2C#N)cc1 | 0% | -21% | ? | -17% | 3
O=C(O)c1ccc(Nc2c3ccccc3nc3ccccc23)cc1 | -21% | -10% | 8% | 2.1µM* | -10
CCOC(=O)c1c(C)oc2ccc(N(C(=O)Oc3ccccc3)S(=O)(=O)c3ccc(CC)cc3)cc12 | · | 10% | · | · | 6
c1ccc2c(c1)OCC(c1csc3ncnc(N4CCOCC4)c13)O2 (centres undefined) | 6% | 8% | · | -27% | -60*
COc1ccccc1CC(=O)O/N=C(\N)Cc1cccc2ccccc12 | 5% | 10% | ? | 5.9µM* | -31
CC(=O)n1cc(N(C(=O)CCl)c2ccccc2)c2ccccc21 | -7% | 0.5µM* | ? | ? | -98*
Cc1cnc([N+](=O)[O-])n1CCOC(=O)NC(=O)c1ccccc1Cl | 3% | -3% | -24% | 1% | -66*
COC(=O)[C@@H]1CC[C@H](C)[C@@H](c2ccc(C)cc2)N1C(=O)c1ccc(/C=N/OC[C@@H](O)COCc2ccco2)cc1 | -13% | ? | 6.6µM* | 6.6µM* | ·
FC(F)(F)c1nnc2c(Sc3ccccc3)nc3ccccc3n12 | 17% | ? | -14% | -18% | -101*
Cc1nn(Cc2ccc(C(=O)N3c4ccc(F)cc4CCC3C)o2)c(C)c1Br (centres undefined) | 1% | ? | 13µM* | · | 18
O=C(C1CCC(C(=O)N2CCCCC2)CC1)N1CCCCC1 (centres undefined) | 1% | -15% | 7% | 2% | -61*
COc1ccc(-n2c(SC)nc3sc4c(c3c2=O)CCN(C)C4)cc1 | -5% | 5% | 7.4µM* | 3.7µM* | ?
Cc1[nH]c2ccccc2c1C(Nc1nccs1)c1ccncc1 (centres undefined) | 0% | 40µM* | ? | -18% | 80
c1ccn2cc(-c3ccc4c(c3)OCCO4)nc2c1 | -25% | -4% | 26% | 425% | ?
CCCCCCc1cc2cc(S(=O)(=O)c3ccc(Cl)cc3)c(=O)oc2cc1O | 6% | ? | 16% | -26% | 7
Cc1noc(NS(=O)(=O)c2ccc(NC(=O)c3cc(F)c(F)c(F)c3F)cc2)c1C | · | -13% | 6% | -2% | -27
CCCOC1CCCN(C(=O)CCc2nnc(-c3ccc4c(c3)OCO4)o2)C1 (centres undefined) | · | -7% | 13µM* | 15% | 61
COc1ccc2c(=O)c(C(=O)NCCc3ccccc3)c[nH]c2c1 | 2% | -5% | -16% | 2% | 14
CN1C(=O)C2(SCC(=O)N2c2cccc(C(F)(F)F)c2)c2ccccc21 (centres undefined) | · | 1% | · | · | -1
CCOC(=O)C1CCCN(C(=O)c2cc(C)n(C(C)(C)C)n2)CC1 (centres undefined) | · | · | · | · | -14
O=C1CC(SCc2nc3ccccc3[nH]2)C(=O)N1c1ccc(F)c(Cl)c1 (centres undefined) | -3% | 40µM* | 9% | · | -9
SMILES | Giardia FBPA inh | Sm TGR inh | Pf growth 96h | Pf growth 48h | HCMV inh
C#C[C@]1(O)CC[C@@H]2[C@H]3CCc4cc(OC)ccc4[C@@H]3CC[C@@]21C | 0%[21.7 µM] | · | · | · | ·
Cc1ccc(C)c(OCCC(=O)OCC(=O)NC(=O)NC2CCCC2)c1 | · | 6% | 21% | 3% | 5
Cc1nn(CCCC(=O)NCc2ccccc2)c(=O)c2cc3sccc3n12 | · | -8% | · | · | ?
CCc1ccc(Nc2nc3ccccc3c(=O)s2)cc1 | 10% | -6% | -24% | -7% | -15
O=C(CSc1nc2ccccc2c2nc(-c3ccccc3)nn12)Nc1ccc(F)cc1 | · | 5% | · | · | +
O=C(NCCN1CCOCC1)c1ccc(NS(=O)(=O)c2cccc([N+](=O)[O-])c2)cc1 | · | -10% | 29% | 1% | -30
CCNC(=S)N1CCc2cc(OC)c(OC)cc2C1COc1ccc(F)cc1 (centres undefined) | 0% | -2% | 8.3µM* | ? | -16
CC(C)=CCC1=C(O)c2ccccc2C(=O)C1=O | 1.1µM* | · | · | · | ·
C[C@H](CO)N1C[C@H](C)[C@@H](CN(C)Cc2ccc(C(=O)O)cc2)Oc2c(NS(=O)(=O)c3cn(C)cn3)cccc2C1=O | · | · | · | · | -17
CCC(=O)C1=C(c2cccc(OC)c2)N(C(=O)CC)n2c(nnc2C2CCCCC2)S1 | · | 11% | · | · | -92*
O=C(CCOc1ccccc1)Nc1cccc([N+](=O)[O-])c1 | -3% | ? | 1% | 39% | 61
Cc1onc(-c2ccccc2Cl)c1C(=O)O/N=C(\N)c1ccc([N+](=O)[O-])o1 | -4% | ? | 15µM* | 3.7µM* | -19
COc1ccccc1NS(=O)(=O)c1cc(N)ccc1N1CCCC1 | · | · | · | · | -25
CCN(Cc1ccc2c(c1)OCCO2)C(=O)CSc1nc(C)nc2sc(C)c(C)c12 | · | 0% | -24% | ? | -38
OC1(c2ccc(Br)cc2)CCN(Cc2cccc(Br)c2)CC1 | -26% | -34% | 4.7µM* | ? | -17
Cc1ccc(NC(=O)c2ccccc2NS(=O)(=O)c2ccc(Cl)s2)cc1S(=O)(=O)N1CCOCC1 | 13% | -1% | ? | 12µM* | -82*
COc1ccc(-c2[nH]ncc2CN2CCCC(C(=O)c3cccc(OC)c3)C2)cc1 (centres undefined) | 3% | -11% | 3% | -15% | -23
CSc1nc2nccc(-c3ccc(Cl)cc3)n2n1 | 11% | -7% | 3% | -3% | -25
O=C(Nc1ccc2ccccc2c1)C(c1ccc(C(F)(F)F)cc1)n1c(=O)c(-c2cc3ccccc3[nH]2)nc2ccccc21 (centres undefined) | · | · | · | · | -30
